From PubChem
In the library only some 4.1% were active in any assay of this set; here they are far more common.
MPTP block: inhibitors of mitochondrial permeability transition pore | inhibition, % at 10 µM | AID 602449 | actives 1.4% (n = 360,000) | isolated mouse mitochondria, Ca2+ swelling absorbance, 30 min;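 active = inhibition of 50% or more, scaled per plate between neutral and stimulator controls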
GRIN3A LBD mod: modulators (binders) of human NR3A ligand-binding domain. NR3A LBD differential scanning fluorimetry, Tm shift; 0% = protein alone, 100% = glycine-bound protein. Tm shift relative to glycine control, % at 25 µM. actives 2.5% (n = 340,000). AID 1259313;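 active = melting temperature shift of at least 10% of the positive control shift, at one fixed dose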
pCIP destab: p/CIP protein destabilization; Q05BA5; F442A p/CIP-EGFP cells, EGFP fluorescence, 16 h; decrease of EGFP signal, % at 10 µM; actives 0.01% (n = 290,000);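 active = EGFP signal decrease of at least 30% at 10 µM or well 3 SD below plate mean, unless failing retest; inactive = the rest, including hits failing retest or dose response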
Target sequence (Q05BA5 1-1403): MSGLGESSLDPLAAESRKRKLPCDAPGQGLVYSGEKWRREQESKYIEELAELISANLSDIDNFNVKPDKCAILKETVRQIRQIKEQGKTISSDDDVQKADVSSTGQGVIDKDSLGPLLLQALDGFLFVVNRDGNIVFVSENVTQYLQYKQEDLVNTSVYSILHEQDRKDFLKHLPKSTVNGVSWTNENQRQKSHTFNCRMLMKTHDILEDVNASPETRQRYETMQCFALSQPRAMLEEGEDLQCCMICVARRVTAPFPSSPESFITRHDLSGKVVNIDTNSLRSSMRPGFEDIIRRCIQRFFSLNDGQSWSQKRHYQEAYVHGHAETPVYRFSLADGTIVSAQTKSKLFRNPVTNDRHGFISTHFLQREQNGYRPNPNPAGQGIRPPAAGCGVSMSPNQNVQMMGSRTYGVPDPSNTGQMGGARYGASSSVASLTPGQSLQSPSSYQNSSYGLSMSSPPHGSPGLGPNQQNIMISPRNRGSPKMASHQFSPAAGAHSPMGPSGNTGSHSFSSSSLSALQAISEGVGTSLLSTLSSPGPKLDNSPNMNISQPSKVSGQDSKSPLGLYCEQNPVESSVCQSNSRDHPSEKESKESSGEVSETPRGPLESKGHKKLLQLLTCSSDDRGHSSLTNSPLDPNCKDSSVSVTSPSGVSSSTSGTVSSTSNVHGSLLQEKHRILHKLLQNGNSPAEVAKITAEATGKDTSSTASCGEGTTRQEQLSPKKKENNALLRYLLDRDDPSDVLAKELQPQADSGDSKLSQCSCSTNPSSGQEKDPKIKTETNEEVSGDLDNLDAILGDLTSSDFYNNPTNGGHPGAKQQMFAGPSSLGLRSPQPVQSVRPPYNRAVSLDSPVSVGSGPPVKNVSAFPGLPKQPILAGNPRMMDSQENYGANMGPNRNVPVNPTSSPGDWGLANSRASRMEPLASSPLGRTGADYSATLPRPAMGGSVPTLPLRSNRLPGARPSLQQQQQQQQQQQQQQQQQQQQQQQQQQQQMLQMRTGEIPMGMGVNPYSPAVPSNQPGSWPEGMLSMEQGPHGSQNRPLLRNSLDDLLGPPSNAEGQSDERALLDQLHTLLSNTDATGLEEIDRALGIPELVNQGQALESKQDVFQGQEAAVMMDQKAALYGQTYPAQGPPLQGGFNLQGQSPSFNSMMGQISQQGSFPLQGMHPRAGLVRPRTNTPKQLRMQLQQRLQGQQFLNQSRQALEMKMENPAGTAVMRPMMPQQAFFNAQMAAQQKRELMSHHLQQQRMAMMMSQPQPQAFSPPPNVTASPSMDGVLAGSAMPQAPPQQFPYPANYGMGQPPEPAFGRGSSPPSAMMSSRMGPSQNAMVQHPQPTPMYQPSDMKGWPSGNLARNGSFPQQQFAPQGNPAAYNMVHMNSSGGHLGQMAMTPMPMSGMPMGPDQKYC
MIN6 prolif: MIN6 beta-cell proliferation induction; MIN6 cells proliferation, ATPlite luminescence, 48 h; cells starved in 0.2% serum; 100% = growth in 10% serum; proliferation, % at 10 µM; actives 0.29% (n = 330,000); AID 2380;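 active = compounds whose signal lies at least 3.5 SD above the mean of all wells on their plate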
FAS-TE inh: inhibitors of human fatty acid synthase thioesterase domain; P49327; recombinant FAS-TE, OMFH fluorogenic substrate, fluorescence endpoint; inhibition, % at 15 µM; actives 0.67% (n = 360,000); AID 602261;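 active = compounds whose normalised, plate-corrected inhibition of enzyme fluorescence in the single-dose primary screen is 50% or more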
Numbers stand for hits; 0 = inactive; - = not tested or not shown.

SMILES | MPTP block | GRIN3A LBD mod | pCIP destab | MIN6 prolif | FAS-TE inh
Cc1ccc(C)c(N2CCN(C(=O)CCc3nc(-c4cccc(F)c4)no3)CC2)c1 | 0 | 20 | - | - | 0
Oc1[nH]c(=S)sc1/C=C1\C(c2ccccc2)=Nc2ccccc21 | 0 | 16 | 0 | - | 0
O=C1CC(N(CCc2ccccc2)C(=S)Nc2ccccc2)C(=O)N1c1ccc(Br)cc1 (stereo unspecified) | 0 | 29 | 0 | 0 | 0
COc1ccc(NC(=O)CC2C(=O)N(c3ccc(Cl)cc3)C(=S)N2CCc2ccncc2)cc1 (stereo unspecified) | 0 | 10 | 0 | 0 | 0
COc1ccc(CCN(C(=S)Nc2ccccc2)C2CC(=O)N(c3ccccc3)C2=O)cc1 (stereo unspecified) | 0 | 17 | 0 | 0 | 0
COc1ccc(CCN(C)C(=O)COc2ccc(N(C)S(=O)(=O)c3ccc(C)cc3)cc2)cc1OC | 0 | 0 | - | 0 | 0
Fc1cc2[nH]c(=S)[nH]c2cc1Cl | 0 | 32 | 0 | 0 | 0
CCC[C@H]1CN(c2ccccc2)C(=O)[C@@H]1CC(=O)Nc1ccc(Br)cc1 | 0 | - | - | - | 0
O=C1C=C(N2CCN(C(=O)c3ccccc3)CC2)C2(CCCCC2)O1 | 0 | 11 | 0 | 0 | 0
COCCNC(=S)N(Cc1cc2cc(C)ccc2n2nnnc12)C1CCCC1 | 0 | 0 | 0 | 0 | 0
O=[N+]([O-])c1nn(-c2ccc3c(c2)OCCO3)n(O)c1=NCc1ccc(F)cc1 | 0 | 13.0 | 0 | 0 | 0
NC(=O)CSc1nnc(-c2ccc(S(=O)(=O)N3CCCC3)cc2)n1Cc1ccco1 | 0 | 11 | 0 | 0 | 0
Clc1ccc(CSc2nnc(-c3c[nH]c4ccccc34)o2)cc1 | 0 | 27 | 0 | 0 | 0
O=C(Cn1c(O)c(/C=C2\C=Nc3ccccc32)sc1=O)Nc1ccc2c(c1)OCO2 | 0 | 11 | 0 | 0 | 0
COc1cc(/C=C(\C#N)C(=O)NCC2CCCO2)ccc1OCC(=O)O (stereo unspecified) | 0 | 0 | 0 | 0 | 0
COc1ccc(N2C(=O)C3CCCCC3C2=O)cc1NC(=O)c1ccccc1 (stereo unspecified) | 0 | 39 | 0 | 0 | 0
CC(C)(C)NC(=O)C(c1ccnc2ccccc12)n1c(=O)c(-c2cc3ccccc3[nH]2)nc2ccccc21 (stereo unspecified) | 0 | - | - | - | -
COc1cccc(C(=O)Nc2nc(-c3ccc4c(c3)OCO4)cs2)c1 | 0 | 25 | 0 | 0 | 0
CN(CC(=O)Nc1cccc(F)c1)C(=O)c1cc(-c2cccs2)nn1-c1ccccc1 | 0 | 0 | - | 0 | 0
Cc1ccc(-c2cc(C(=O)N/N=C/c3c[nH]c4ccccc34)[nH]n2)cc1 | 0 | 27 | 0 | - | 0
COc1ccc(S(=O)(=O)Nc2ccc(S(=O)(=O)Nc3ccc(F)cc3)cc2)cc1C | 0 | 16 | 0 | 0 | 0
O=C(O)CSc1nnc(-c2ccc(S(=O)(=O)N3CCCC3)cc2)n1Cc1ccco1 | 0 | 0 | 0 | 0 | 0
Cc1cc(C)cc(N2C(=O)c3nccnc3C2=O)c1 | 0 | 14.4 | 0 | 0 | 0
Oc1ccccc1N=N/C(=N/Nc1ccccc1O)c1ccccc1 | 0 | 0 | - | 0 | 0
Oc1cc2c(cc1C(c1ccc(Br)cc1)N1CCCC1)OCO2 (stereo unspecified) | 0 | 29 | 0 | 0 | 0
SMILES | MPTP block | GRIN3A LBD mod | pCIP destab | MIN6 prolif | FAS-TE inh
[NH-]c1ncnc2c1N=C[N+]2=CC=CCO | 0 | 14 | 0 | - | 0
Cc1[nH]c2ccccc2c1C(=O)COC(=O)c1cccc(S(=O)(=O)N2CCCCC2)c1 | 0 | 21 | 0 | 0 | 0
COc1ccc(Cl)c(-c2cc(C(=O)Nc3ccc(F)cc3)[nH]n2)c1 | 0 | - | - | - | 0
Cc1ccc(NC(=O)c2ccc(S(=O)(=O)N3CCCCC3)cc2)nc1 | 0 | 0 | - | 0 | 0
O=C(N/N=C/c1cccs1)c1c[nH]c2ccccc12 | 0 | 14.3 | 0 | 0 | 0
Cc1cc(NS(=O)(=O)c2ccc(NC(=O)/C=C/c3cccc(Cl)c3)cc2)no1 | 0 | 16 | 0 | 0 | 0
C=CCSc1nc(Oc2ccccc2)c2sccc2n1 | 0 | 15.0 | 0 | 0 | 0
Cn1c(CNc2ccc(Cl)cc2)nc2ccccc21 | 0 | 12 | 0 | 0 | 0
CCOc1ccc(C(=O)Nc2ccc(-c3nc4ccccc4[nH]3)cc2)cc1[N+](=O)[O-] | 0 | 211.8 | 0 | 0 | 0
COc1cc(/C=N/N2CCOCC2)ccc1OCc1ccc(Cl)cc1 | 0 | 21.8 | 0 | 0 | 0
Oc1ccc(N=Nc2ccc(Br)cc2)c(O)c1 | 0 | 0 | 0 | 0 | 0
Cc1ccccc1S(=O)(=O)N1C[C@@H]2C(C(=O)C[C@@H]3C(=O)N(C)C(=O)[C@@H]32)[C@@H]1c1ccc(Cl)cc1 (stereo partly specified) | 0 | - | - | - | -
CCOC(=O)c1cc(CN2CCOCC2)oc1-c1ccccc1 | 0 | 10 | 0 | 0 | 0
CCCCn1nnnc1C(CCSC)N1CCN(C/C=C/c2ccccc2)CC1 (stereo unspecified) | 0 | - | - | - | 0
O=S1(=O)N=C(Nc2ccc(O)cc2)c2ccccc21 | 0 | 19 | 0 | 0 | 0
COc1ccc(/C=N/N=C2/SCC(=O)N2Cc2ccccc2)cc1 | 0 | 0 | 0 | 0 | 0
Cc1ccc([C@H]2N[C@]3(CCCN(Cc4ccco4)C3=O)[C@H]3C(=O)N(C)C(=O)[C@@H]23)cc1 | 0 | - | - | - | 0
CCc1c(C)[nH]n(-c2nc(-c3ccccc3)cs2)c1=O | 0 | 0 | 0 | 0 | 0
COc1ccccc1CNC(=O)COC(=O)c1ccc2c(=O)n3c(nc2c1)CCCCC3 | 0 | 0 | - | 0 | 0
Cc1ccc(C(=O)OCC(=O)c2c[nH]c3ccccc23)cc1S(=O)(=O)N1CCCCC1 | 0 | 25 | 0 | 0 | 0
O=C(CSc1nnnn1C1CCCCC1)Nc1ccc(F)cc1 | 0 | 18 | 0 | 0 | 0
O=C(CCc1ccccc1Cl)Nc1ccc(S(=O)(=O)N2CCOCC2)cc1 | 0 | 18.6 | - | 0 | 0
COc1ccc(C(NC(=O)CC(C)C)c2c(O)ccc3ccccc23)cc1 (stereo unspecified) | 0 | 0 | 0 | 0 | 0
COC(=O)CSc1[nH]c2ccccc2c1[N+](=O)[O-] | 0 | 0 | 0 | 0 | 0
Cn1c(SCc2cccnc2)nc2c(c1=O)SCC2 | 0 | 0 | 0 | 0 | 0
SMILES | MPTP block | GRIN3A LBD mod | pCIP destab | MIN6 prolif | FAS-TE inh
COc1cccc(NC(=O)Cc2ccccc2)c1 | 0 | 10 | 0 | 0 | 0
COc1ccc(OCC(=O)NNC(=O)CCc2ccccc2)cc1 | 0 | 0 | 0 | 0 | 0
CC(C)NC(=O)c1ccc2sc([C@@H]3O[C@H](CO)[C@H](O)[C@H](O)[C@H]3O)nc2c1 | 0 | - | - | - | 0
CCOc1ccc(C(CN2CCOCC2)C(C)=O)cc1OC (stereo unspecified) | 0 | - | - | - | 0
O=C(CCc1ccccc1)Nc1cccc([N+](=O)[O-])c1 | 0 | 0 | 0 | 0 | 0
O=C(Nc1ccccc1)OCCCCCOC(=O)Nc1ccccc1 | 0 | 46 | 0 | 0 | 0
O=C(Nc1cccc2ccccc12)c1csc([C@@H]2O[C@H](CO)[C@H](O)[C@H](O)[C@H]2O)n1 | 0 | - | - | - | 0
